These results are taken from PubChem BioAssay (Tox21).

A short description of assay [1]: qHTS assay to identify small molecule agonists of the androgen receptor (AR) signaling pathway in the presence of an antagonist - cell viability counter screen (AID 1259379).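 Note: MDA-kb2 human breast cancer cells carrying an MMTV luciferase reporter; series mostly up to about 92 µM; nearly all actives have a fitted effect of over 25% in size.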 The procedure, abridged: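 Cells: MDA-kb2 (MMTV-luc, AR and GR elements), 3,000/well, 5 hr settle. Added: nilutamide 3.0uM final, then compounds (15 conc.). Incubation: 16 hr, 37C, no CO2. Read-out: CellTiter-Fluor, 1 hr, fluorescence.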

A short description of assay [2]: qHTS assay to identify small molecule agonists of the estrogen receptor beta (ER-beta) signaling pathway - cell viability counter screen (AID 1259380). Note: nearly all actives have a fitted effect of over 30% in size. The essentials:
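HEK293T ER-beta-UAS-bla; 2% CS-FBS; 6 hr pre-plate, 16 hr cpd at 37C/5% CO2; LiveBLAzer read first, then CellTiter-Glo 30 min RT, luminescence.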

Assay [3] is described as follows: qHTS assay to identify small molecule antagonists of the estrogen receptor beta (ER-beta) signaling pathway - cell viability counter screen (AID 1259382).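 Note: HEK293T cells carrying ER-beta-UAS-bla reporter stimulated with estradiol; series mostly up to about 92 µM; nearly all actives have a fitted effect of over 55% in size.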 The procedure, abridged:
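Cells: ER-beta-UAS-bla HEK293T, 2,000/well, 2% CS-FBS, 6 hr settle. Cpd + E2 (1nM final), 16 hr, 37C/5% CO2. Bla FRET substrate 2 hr RT, then CellTiter-Glo 30 min RT, luminescence.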

Assay [4] addresses Estrogen receptor (Homo sapiens) (UniProt P03372). The assay is described as follows: qHTS assay to identify small molecule agonists of the estrogen receptor alpha (ER-alpha) signaling pathway in the presence of an antagonist (AID 1259383; calls by dose curve; note: nearly all actives have a fitted effect of over 15% in size; note: potency is the fitted concentration of half-maximal effect; for activation: top concentration of the series differs between compounds). The essentials:
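VM7Luc4E2, endog. ER-alpha + 4×ERE-luc; charcoal-stripped FBS, phenol red-free, 5 d; 24hr plating; +10.0nM ICI-182,780 (final); cpds 15 conc, 22hr, 37C/5% CO2; ONE-Glo luminescence.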

Assay [5] can be described thus: qHTS assay to identify small molecule agonists or antagonists of the thyroid stimulating hormone receptor (TSHR) signaling pathway - wild type cell line counter screen (AID 1259384; calls by dose curve). The essentials:
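Wild-type Hek293 cells, 800/well, 18 h at 37C, then compound with Ro20-1724 for 30 min RT. cAMP by HTRF (cAMP-d2/anti-cAMP cryptate), 1 h RT, fluorescence read. 15 concentrations, triplicates.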

For assay [6], the target named is Thyrotropin receptor (Homo sapiens) (UniProt P16473). The assay is described as follows: qHTS assay to identify small molecule antagonists of the thyroid stimulating hormone receptor (TSHR) signaling pathway (AID 1259385; calls by dose curve; note: nearly all actives have a fitted effect of over 20% in size; note: potency is the fitted concentration of half-maximal effect). The procedure, abridged:
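TSHR-HEK293 cells (800/well) plated 18 h, then compounds with Ro20-1724 and TSH at 1.5 ng/mL final, 30 min at room temperature. cAMP quantified by HTRF (cAMP-d2/anti-cAMP-cryptate, 1 h); 15 concentrations in triplicate.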

A short description of assay [7]: qHTS assay to identify small molecule agonists of the estrogen receptor alpha (ER-alpha) signaling pathway in the presence of an antagonist - cell viability counter screen (AID 1259386).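 Note: series mostly up to about 92 µM; cells exposed to compounds for 22 h at 37 °C before the viability read; nearly all actives have a fitted effect of over 30% in size.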 The procedure, abridged: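 VM7Luc4E2, stripped-serum pre-culture 5 d; 24hr plating; +ICI-182,780 10.0nM final; cpds 15 conc, 22hr, 37C/5% CO2; CellTiter-Fluor added at 21hr, fluorescence 1hr later.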

The target of assay [8] is Progesterone receptor (Homo sapiens) (UniProt P06401). The assay is described as follows: qHTS assay to identify small molecule agonists of the progesterone receptor (PR) signaling pathway (AID 1346784; calls by dose curve; note: nearly all actives have a fitted effect of over 30% in size). The essentials: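 Fluorescence from LiveBLAzer B/G FRET substrate cleavage (2 hr, RT) reported PR activation in PR-UAS-bla HEK 293T cells treated 16 hr at 37C/5% CO2 with compounds; medium contained 2% charcoal-stripped FBS.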

Assay [9] can be described thus: qHTS assay to identify small molecule antagonists of the progesterone receptor (PR) signaling pathway - cell viability counter screen (AID 1346798). Note: series mostly up to about 92 µM; nearly all actives have a fitted effect of over 50% in size. The procedure, abridged: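 CellTiter-Glo luminescence; PR-UAS-bla HEK293T, 3,000 cells/well; compound + R5020, 16 hr, 37C/5% CO2; 30 min RT before read.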
Assay [10] is described as follows: qHTS assay to identify small molecule antagonists of the TGF-beta/Smad signaling pathway - cell viability counter screen (AID 1346824). Note: nearly all actives have a fitted effect of over 50% in size. The essentials: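 SBE-bla HEK 293T cells, incubated overnight, then compound plus 0.25 ng/mL TGF-beta1 (stock added) for 5 hr at 37 C. Viability was read in the same wells by CellTiter-Glo luminescence after 30 min at room temperature.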

Assay [11] can be described thus: qHTS assay to identify small molecule agonists of the TGF-beta/Smad signaling pathway - cell viability counter screen (AID 1346829). Note: top concentration of the series differs between compounds; nearly all actives have a fitted effect of over 45% in size. The essentials:
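HEK 293T SBE-bla line, 5 hr compound exposure at 37 C, multiplexed CellTiter-Glo viability read by luminescence.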

The nature of assay [12]: qHTS assay to identify small molecule agonists of the TGF-beta/Smad signaling pathway (AID 1346859; active = well fitted activation curve with a large enough effect in the signal ratio in the repeat runs, not every such curve was filed as active; the % refers to the signal ratio; note: series mostly up to about 77 µM). The essentials:
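After overnight seeding, SBE-bla HEK 293T cells are dosed with compounds in DMSO and kept 5 hr at 37 C, 5% CO2. LiveBLAzer-type FRET substrate is then applied for 2 hr at room temperature.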

For assay [13], the target named is Thyrotropin-releasing hormone receptor (Homo sapiens) (UniProt P34981). The assay is described as follows: qHTS assay to identify small molecule antagonists of the thyrotropin-releasing hormone receptor (TRHR) signaling pathway (AID 1346877; active = well fitted inhibition curve with a large enough effect in the repeat runs, not every such curve was filed as active; note: series mostly up to about 51 µM). The procedure, abridged:
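Intracellular calcium fluorescence, read kinetically every second over 3 min, reports TRH-evoked signalling in HEK293 cells carrying TRHR. Test compounds were added 5 min ahead of a 1 nM TRH challenge.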

Assay [14] shares this target. The assay is described as follows: qHTS assay to identify small molecule agonists of the thyrotropin-releasing hormone receptor (TRHR) signaling pathway (AID 1346891; calls by dose curve;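 note: HEK293 cells expressing TRHR with calcium dye readout; series mostly up to about 58 µM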). The procedure, abridged:
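Compounds were tested as agonists at 15 concentrations, in triplicate, on TRHR-Hek293 cells; calcium-sensitive dye fluorescence was recorded for 3 min following addition.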

Assay [15] can be described thus: Human pregnane X receptor (PXR) small molecule agonists, qHTS cell viability counter screen (AID 1346977). Note: nearly all actives have a fitted effect of over 50% in size. The procedure, abridged: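 Viability counter screen: CellTiter-Fluor signal in PXR-Luc HepG2 cells, 24hr compound exposure, 37C, 5% CO2.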
The nature of assay [16]: Caspase-3/7 induction in HepG2 cells by small molecules, qHTS assay (AID 1346978). Note: nearly all actives have a fitted effect of over 15% in size. The essentials:
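Wild-type HepG2 cells, 2,000/well, settled 5 hr at 37 C and 5% CO2, then compound-treated for 17 hr; caspase-3/7 activity read by luminescent Caspase-Glo 3/7 after 30 min at room temperature.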

Assay [17] deals with Progesterone receptor (Homo sapiens) (UniProt P06401). The assay is described as follows: qHTS assay to identify small molecule antagonists of the progesterone receptor (PR) signaling pathway (AID 1346795; active = well fitted inhibition curve with a large enough effect in the signal ratio in the repeat runs, not every such curve was filed as active; the % refers to the signal ratio; note: potency is the fitted concentration of half-maximal effect). The essentials: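 Fluorescence intensity measured 2 hr after adding beta-lactamase FRET substrate to PR-UAS-bla HEK293T cells that had been co-treated 16 hr with compound and 1 nM R5020 (final concentration) in 2% charcoal-stripped FBS.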

Assay [18] is described as follows: qHTS assay to identify small molecule agonists of the progesterone receptor (PR) signaling pathway - cell viability counter screen (AID 1346799; calls by dose curve; note: nearly all actives have a fitted effect of over 45% in size; note: potency is the fitted concentration of half-maximal effect). The procedure, abridged:
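In parallel with the beta-lactamase readout, cytotoxicity toward PR-UAS-bla HEK293T cells was measured by CellTiter-Glo luminescence following 16 hr compound incubation in 2% charcoal-stripped FBS medium.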

The nature of assay [19]: Caspase-3/7 induction in CHO-K1 cells by small molecules, qHTS cell viability counter screen (AID 1346979). Note: nearly all actives have a fitted effect of over 35% in size. Note: potency is the fitted concentration of half-maximal effect. The essentials:
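Viability readout by fluorescence (CellTiter-Fluor) on wild-type CHO-K1 cells exposed for 16hr at 37C and 5% CO2 to compounds delivered in DMSO; reagent incubated 1hr before reading.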

Several values for one entry are separate records, joined by “and”; a condition that tells them apart may be missing. Equal values may be shown once. Results filed as inconclusive are left out. Where a structure was tested more than once in an assay, its records may differ in their call. Activity calls are given as the source filed them. Unless noted, calls come from the whole dose curve; as a rule, active = well fitted curve in the direction sought with a large enough effect in the repeat runs; inconclusive = weak or mixed curves; inactive = no such curve, though single readings can be large; an effect the other way counts as inactive or inconclusive.

Chain of Thyrotropin receptor (Homo sapiens) (P16473 whole entry, looked up): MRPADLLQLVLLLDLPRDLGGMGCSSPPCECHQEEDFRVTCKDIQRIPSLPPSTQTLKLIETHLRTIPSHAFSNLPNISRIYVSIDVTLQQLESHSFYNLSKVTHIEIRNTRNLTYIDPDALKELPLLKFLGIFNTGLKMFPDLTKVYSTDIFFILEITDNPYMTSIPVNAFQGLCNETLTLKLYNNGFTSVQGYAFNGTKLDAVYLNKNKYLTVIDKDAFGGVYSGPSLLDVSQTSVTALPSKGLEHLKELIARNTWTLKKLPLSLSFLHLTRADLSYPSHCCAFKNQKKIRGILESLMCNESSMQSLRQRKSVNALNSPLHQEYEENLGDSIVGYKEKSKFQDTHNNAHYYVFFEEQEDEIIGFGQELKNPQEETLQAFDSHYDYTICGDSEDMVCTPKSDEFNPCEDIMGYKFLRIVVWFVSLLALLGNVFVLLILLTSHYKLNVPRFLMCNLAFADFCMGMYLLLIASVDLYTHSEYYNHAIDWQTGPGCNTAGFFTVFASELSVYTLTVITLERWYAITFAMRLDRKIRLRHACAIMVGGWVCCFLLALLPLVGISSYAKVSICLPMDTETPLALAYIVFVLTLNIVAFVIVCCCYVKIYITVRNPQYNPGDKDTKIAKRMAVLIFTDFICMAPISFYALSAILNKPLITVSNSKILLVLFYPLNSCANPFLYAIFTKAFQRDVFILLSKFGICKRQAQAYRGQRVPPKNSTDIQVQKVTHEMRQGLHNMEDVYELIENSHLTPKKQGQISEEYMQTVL
Chain of Estrogen receptor (Homo sapiens) (P03372 whole entry, looked up): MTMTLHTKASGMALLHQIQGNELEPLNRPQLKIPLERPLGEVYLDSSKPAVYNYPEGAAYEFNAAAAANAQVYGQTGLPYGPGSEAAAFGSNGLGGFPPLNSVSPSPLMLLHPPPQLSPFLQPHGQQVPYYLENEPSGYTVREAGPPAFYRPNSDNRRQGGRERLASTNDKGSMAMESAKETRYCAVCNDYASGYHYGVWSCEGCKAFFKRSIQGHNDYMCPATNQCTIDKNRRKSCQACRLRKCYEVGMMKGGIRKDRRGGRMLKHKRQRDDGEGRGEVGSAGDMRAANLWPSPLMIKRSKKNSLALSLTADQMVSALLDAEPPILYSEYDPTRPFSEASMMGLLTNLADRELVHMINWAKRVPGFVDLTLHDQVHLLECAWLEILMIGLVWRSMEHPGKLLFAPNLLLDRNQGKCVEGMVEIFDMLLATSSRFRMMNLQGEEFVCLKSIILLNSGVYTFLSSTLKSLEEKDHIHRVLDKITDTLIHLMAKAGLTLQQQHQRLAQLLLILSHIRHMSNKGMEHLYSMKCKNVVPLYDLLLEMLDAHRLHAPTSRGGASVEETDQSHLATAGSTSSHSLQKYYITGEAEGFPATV
Chain of Progesterone receptor (Homo sapiens) (P06401 whole entry, looked up): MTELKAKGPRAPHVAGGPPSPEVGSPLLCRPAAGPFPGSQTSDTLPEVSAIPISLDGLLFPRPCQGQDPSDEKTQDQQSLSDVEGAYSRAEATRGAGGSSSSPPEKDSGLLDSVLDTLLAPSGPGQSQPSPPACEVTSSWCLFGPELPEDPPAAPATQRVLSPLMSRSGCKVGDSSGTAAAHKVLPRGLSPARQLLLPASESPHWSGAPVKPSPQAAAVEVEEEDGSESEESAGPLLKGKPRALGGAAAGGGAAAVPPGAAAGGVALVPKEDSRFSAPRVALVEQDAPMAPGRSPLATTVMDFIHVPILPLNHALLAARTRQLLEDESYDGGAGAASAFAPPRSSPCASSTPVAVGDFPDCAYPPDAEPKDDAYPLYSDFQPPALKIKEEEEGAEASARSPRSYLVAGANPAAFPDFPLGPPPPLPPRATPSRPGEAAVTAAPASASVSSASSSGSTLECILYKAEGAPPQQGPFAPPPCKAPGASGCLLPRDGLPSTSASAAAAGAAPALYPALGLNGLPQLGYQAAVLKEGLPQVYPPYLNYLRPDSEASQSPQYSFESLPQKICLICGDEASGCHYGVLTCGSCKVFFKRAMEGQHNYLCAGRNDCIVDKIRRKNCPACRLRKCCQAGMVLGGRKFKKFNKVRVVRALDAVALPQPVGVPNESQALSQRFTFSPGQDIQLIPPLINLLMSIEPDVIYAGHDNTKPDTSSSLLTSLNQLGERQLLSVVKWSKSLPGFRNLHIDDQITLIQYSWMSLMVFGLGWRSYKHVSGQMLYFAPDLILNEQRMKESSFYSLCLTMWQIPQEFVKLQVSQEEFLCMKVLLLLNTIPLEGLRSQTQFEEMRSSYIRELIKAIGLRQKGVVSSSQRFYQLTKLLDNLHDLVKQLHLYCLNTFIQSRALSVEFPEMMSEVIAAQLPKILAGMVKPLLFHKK
Chain of Thyrotropin-releasing hormone receptor (Homo sapiens) (P34981 whole entry, looked up): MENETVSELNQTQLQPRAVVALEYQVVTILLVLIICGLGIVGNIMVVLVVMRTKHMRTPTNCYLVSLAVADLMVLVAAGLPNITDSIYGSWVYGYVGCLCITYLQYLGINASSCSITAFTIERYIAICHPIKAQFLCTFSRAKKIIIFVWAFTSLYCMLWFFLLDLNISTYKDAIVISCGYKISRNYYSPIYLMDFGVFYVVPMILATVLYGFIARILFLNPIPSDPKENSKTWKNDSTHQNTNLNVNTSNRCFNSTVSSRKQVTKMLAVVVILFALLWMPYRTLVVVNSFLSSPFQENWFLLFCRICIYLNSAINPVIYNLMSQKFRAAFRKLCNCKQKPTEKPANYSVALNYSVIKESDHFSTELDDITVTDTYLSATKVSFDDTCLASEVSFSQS

With `CON(C)C(=O)Nc1ccc(Cl)c(Cl)c1`, the result in assay [1], in assay [5], in assay [7], in assay [8], in [11] and in assay [13] was inactive. Further, in assay [16], the result was inactive. In addition, the Potency result in [2], in [3], in assay [4], in assay [6], in assay [9] and in [10] was “inactive” in each case. For the same molecule, the Potency entry in assay [12], in assay [14] and in [15] was “inactive” in each case.
On to `O=S(=O)(c1ccc(O)cc1)c1ccc(O)cc1`, for which the outcome in assay [1], in assay [7], in [8], in assay [11], in assay [13] and in [16] was inactive. The Potency entry in assay [2], in [3], in assay [17], in assay [9], in [18] and in assay [10] was “inactive” throughout. For the same molecule, the Potency entry in assay [12], in [14], in assay [15] and in [19] was “inactive” each time. Besides, in [4], the Potency is 54.5 µM (active).
As for `ClCCBr`, the result in assay [1], in assay [5], in [7], in assay [8], in assay [11] and in assay [13] was inactive. Further, in [16], the result was inactive. In addition, the Potency entry in assay [3], in assay [4], in assay [6], in assay [17], in [9] and in assay [18] was “inactive” in each case. Moreover, the Potency entry in assay [10], in assay [12], in assay [14], in [15] and in assay [19] was “inactive” each time.
For the molecule `c1ccc2c(c1)oc1ccccc12`, the result in assay [1], in [5], in assay [7], in assay [8], in assay [11] and in [16] was inactive. The Potency result in assay [2], in assay [3], in [6], in assay [17], in assay [9] and in [18] was “inactive” throughout. For the same molecule, the Potency result in assay [10], in [12], in assay [14], in assay [15] and in assay [19] was “inactive” each time.
Consider `OC(O)C(Cl)(Cl)Cl`, for which the result in assay [1], in assay [5], in assay [7], in assay [8], in assay [11] and in assay [13] was inactive. The Potency result in assay [2], in assay [3], in [6], in [17], in assay [9] and in assay [18] was “inactive” each time. Also, the Potency result in assay [10], in assay [12], in assay [14], in assay [15] and in assay [19] was “inactive” in each case.
Regarding `Cc1ccc(N)cc1N`, the outcome in [1], in assay [7], in assay [8], in assay [11], in assay [13] and in assay [16] was inactive. In addition, the Potency entry in assay [2], in assay [3], in assay [4], in assay [6], in assay [17] and in [9] was “inactive” each time. Also, the Potency entry in [18], in [10], in [12], in [14], in assay [15] and in assay [19] was “inactive” each time.
On to `CCOP(=S)(OCC)SCCSCC`, for which the result in assay [1], in assay [5], in assay [7], in assay [8], in assay [11] and in assay [13] was inactive. The molecule was classed as inactive in assay [16]. For the same molecule, the Potency result in assay [3], in assay [6], in assay [17], in [9], in assay [18] and in assay [12] was “inactive” each time. Also, the Potency result in assay [14], in [15] and in assay [19] was “inactive” throughout.
Regarding `CC(NC(C)(C)C)C(=O)c1cccc(Cl)c1` (stereo not drawn), the outcome in assay [1], in assay [7], in [8], in assay [11] and in assay [13] was inactive. For the same molecule, the Potency result in assay [3], in assay [17], in [9], in [18], in assay [10] and in assay [12] was “inactive” in each case. Further, the Potency result in [14], in assay [15] and in assay [19] was “inactive” throughout.
Take `Nc1ccc(Oc2ccc(N)cc2)cc1`: the outcome in assay [1], in assay [5], in assay [7], in assay [8], in assay [11] and in assay [16] was inactive. The Potency result in assay [3], in assay [6], in [17], in assay [9], in assay [18] and in [10] was “inactive” throughout. In addition, the Potency result in assay [12], in assay [15] and in [19] was “inactive” throughout.
Turning to `O=S(=O)(c1ccc(Cl)cc1)c1cc(Cl)c(Cl)cc1Cl`, the result in [1], in assay [5], in assay [7], in assay [8] and in assay [11] was inactive. In addition, the Potency result in assay [3], in assay [4], in assay [9], in assay [10], in assay [12] and in assay [14] was “inactive” throughout. For the same molecule, the Potency result in assay [15] was “inactive”. The Potency in assay [6] is 61.1 µM (active); in [17], 13.7 µM (active); in assay [19] it was 54.4 µM (active) and 68.6 µM (active).
With `CN1C(=O)CN=C(c2ccccc2)c2cc(Cl)ccc21`, the outcome in [1], in assay [5], in assay [7], in assay [8], in [11] and in [13] was inactive. Also, the Potency result in assay [3], in assay [6], in [9], in assay [10], in assay [12] and in [14] was “inactive” in each case. The Potency result in [15] and in assay [19] was “inactive” in each case. In addition, in assay [18], the Potency was 27.7 µM (active) and inactive.
